30 targets from the supplement of paper PMC10849652 can be followed below.

About 8,800 targets were measured; listed, in parts, are those with a hit and a random draw of the rest. About 0.5% of all pairs of compound and target were hits. A number with no mark means an inactive call.

UniProt Q15544, sequence (Q15544 whole entry, looked up): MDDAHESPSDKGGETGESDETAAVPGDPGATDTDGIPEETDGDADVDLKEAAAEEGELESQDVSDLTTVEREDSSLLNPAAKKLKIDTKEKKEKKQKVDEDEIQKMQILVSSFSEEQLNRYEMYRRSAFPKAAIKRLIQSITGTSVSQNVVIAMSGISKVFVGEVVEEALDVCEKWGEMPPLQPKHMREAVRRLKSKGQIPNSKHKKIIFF
UniProt Q13309, sequence (Q13309 whole entry, looked up): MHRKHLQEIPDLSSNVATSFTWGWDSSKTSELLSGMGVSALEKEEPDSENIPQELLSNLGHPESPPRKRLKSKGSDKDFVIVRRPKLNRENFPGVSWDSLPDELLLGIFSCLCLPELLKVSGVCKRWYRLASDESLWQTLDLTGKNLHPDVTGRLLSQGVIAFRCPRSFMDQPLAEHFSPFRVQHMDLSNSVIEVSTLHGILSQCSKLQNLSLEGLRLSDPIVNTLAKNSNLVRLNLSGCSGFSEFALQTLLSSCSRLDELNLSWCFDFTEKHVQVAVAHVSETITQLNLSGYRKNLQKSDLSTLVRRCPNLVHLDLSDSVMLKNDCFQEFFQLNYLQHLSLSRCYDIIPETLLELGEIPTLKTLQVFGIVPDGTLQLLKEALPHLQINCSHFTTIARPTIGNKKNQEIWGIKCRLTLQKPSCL
UniProt Q9Y2H1, sequence (Q9Y2H1 whole entry, looked up): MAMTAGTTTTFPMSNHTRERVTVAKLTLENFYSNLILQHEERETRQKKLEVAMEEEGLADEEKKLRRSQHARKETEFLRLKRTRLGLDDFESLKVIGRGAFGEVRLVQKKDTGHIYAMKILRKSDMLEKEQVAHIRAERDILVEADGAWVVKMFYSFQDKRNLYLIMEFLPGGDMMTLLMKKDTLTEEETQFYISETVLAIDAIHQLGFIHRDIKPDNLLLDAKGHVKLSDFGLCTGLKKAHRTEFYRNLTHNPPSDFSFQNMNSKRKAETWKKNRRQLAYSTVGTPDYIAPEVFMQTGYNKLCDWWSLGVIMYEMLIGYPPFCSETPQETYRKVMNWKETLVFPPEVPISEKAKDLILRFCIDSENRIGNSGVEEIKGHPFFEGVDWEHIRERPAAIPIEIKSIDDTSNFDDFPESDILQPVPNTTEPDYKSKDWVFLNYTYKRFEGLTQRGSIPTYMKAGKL
UniProt Q96CQ1, sequence (Q96CQ1 whole entry, looked up): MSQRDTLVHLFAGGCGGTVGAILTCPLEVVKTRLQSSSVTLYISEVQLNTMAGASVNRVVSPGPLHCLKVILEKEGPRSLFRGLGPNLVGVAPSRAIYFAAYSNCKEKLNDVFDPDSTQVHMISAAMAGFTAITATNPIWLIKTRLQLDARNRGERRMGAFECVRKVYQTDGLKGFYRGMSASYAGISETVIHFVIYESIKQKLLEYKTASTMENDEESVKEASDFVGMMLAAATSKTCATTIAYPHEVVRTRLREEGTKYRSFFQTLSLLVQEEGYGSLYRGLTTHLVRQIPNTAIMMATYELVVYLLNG
UniProt P49675, sequence (P49675 whole entry, looked up): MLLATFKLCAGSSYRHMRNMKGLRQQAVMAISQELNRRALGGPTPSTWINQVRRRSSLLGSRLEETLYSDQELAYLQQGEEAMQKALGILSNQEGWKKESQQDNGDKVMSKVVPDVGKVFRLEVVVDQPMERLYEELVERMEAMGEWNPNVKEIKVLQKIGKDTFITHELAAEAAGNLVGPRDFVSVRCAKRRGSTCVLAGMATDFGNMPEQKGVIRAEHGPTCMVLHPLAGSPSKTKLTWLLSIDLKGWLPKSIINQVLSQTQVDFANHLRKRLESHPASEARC
UniProt B2RUZ4, sequence (B2RUZ4 whole entry, looked up): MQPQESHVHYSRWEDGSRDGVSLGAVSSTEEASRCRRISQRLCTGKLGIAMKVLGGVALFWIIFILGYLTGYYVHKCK
UniProt O60906, sequence (O60906 whole entry, looked up): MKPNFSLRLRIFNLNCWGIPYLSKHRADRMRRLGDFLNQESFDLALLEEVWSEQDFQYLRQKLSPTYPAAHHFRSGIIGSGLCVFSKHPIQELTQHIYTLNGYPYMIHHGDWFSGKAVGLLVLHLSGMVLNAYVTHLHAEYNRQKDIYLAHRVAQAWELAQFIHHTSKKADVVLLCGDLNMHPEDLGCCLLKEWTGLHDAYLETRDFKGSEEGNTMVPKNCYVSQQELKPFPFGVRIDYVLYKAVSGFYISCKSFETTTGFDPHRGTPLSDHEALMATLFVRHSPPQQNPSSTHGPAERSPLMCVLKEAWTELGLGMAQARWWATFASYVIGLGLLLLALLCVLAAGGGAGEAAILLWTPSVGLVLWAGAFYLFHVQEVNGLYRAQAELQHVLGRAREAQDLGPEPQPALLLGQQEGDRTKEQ
UniProt O00161, sequence (O00161 whole entry, looked up): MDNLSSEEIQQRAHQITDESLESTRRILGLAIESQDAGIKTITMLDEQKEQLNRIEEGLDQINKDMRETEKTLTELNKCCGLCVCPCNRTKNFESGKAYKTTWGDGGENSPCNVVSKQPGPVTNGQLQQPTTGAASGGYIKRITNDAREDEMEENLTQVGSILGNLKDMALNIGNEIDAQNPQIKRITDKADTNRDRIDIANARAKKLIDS
UniProt Q8IVJ1, sequence (Q8IVJ1 whole entry, looked up): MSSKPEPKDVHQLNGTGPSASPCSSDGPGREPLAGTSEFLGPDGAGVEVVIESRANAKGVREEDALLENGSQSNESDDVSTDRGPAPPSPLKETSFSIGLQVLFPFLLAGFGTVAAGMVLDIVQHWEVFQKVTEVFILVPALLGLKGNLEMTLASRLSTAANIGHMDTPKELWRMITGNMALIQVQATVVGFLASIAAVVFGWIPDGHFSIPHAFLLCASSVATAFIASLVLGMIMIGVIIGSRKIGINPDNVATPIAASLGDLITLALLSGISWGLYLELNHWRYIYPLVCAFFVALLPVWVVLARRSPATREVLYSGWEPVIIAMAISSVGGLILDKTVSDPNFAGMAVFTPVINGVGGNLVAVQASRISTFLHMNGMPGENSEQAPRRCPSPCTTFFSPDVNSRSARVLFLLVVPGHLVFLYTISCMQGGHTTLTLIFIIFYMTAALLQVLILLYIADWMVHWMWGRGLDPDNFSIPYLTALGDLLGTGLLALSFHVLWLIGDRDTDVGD
UniProt Q9UHW9, sequence (Q9UHW9 whole entry, looked up): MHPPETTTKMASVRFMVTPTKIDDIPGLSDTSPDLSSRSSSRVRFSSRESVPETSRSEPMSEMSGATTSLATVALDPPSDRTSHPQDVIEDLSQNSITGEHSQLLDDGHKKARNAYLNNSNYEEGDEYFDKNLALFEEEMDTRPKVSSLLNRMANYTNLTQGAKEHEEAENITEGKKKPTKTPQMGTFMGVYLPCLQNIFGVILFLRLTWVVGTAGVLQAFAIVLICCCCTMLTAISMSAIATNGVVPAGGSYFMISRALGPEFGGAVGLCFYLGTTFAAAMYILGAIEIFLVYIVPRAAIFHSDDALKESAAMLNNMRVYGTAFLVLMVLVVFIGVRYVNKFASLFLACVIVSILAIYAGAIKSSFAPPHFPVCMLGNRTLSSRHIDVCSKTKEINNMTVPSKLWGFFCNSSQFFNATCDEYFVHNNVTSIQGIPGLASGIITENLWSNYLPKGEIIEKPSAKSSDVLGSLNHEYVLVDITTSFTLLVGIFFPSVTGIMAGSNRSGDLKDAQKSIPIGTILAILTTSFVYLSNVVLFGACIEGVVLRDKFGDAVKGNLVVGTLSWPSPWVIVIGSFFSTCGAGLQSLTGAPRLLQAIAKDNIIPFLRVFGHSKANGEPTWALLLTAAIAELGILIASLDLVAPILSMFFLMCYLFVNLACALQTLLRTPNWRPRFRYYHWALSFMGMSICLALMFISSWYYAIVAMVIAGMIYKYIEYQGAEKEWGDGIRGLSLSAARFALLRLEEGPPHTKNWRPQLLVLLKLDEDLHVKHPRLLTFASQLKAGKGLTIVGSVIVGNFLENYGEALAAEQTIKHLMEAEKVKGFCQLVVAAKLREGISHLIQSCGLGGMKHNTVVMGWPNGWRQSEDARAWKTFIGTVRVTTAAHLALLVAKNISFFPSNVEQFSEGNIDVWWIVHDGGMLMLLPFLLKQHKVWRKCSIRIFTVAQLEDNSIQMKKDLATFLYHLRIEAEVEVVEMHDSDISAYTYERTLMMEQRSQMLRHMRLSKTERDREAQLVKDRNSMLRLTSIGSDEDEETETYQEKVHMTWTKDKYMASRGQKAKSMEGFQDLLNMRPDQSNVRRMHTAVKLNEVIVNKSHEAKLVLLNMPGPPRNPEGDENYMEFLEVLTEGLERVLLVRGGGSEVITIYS
UniProt Q9NP59, sequence (Q9NP59 whole entry, looked up): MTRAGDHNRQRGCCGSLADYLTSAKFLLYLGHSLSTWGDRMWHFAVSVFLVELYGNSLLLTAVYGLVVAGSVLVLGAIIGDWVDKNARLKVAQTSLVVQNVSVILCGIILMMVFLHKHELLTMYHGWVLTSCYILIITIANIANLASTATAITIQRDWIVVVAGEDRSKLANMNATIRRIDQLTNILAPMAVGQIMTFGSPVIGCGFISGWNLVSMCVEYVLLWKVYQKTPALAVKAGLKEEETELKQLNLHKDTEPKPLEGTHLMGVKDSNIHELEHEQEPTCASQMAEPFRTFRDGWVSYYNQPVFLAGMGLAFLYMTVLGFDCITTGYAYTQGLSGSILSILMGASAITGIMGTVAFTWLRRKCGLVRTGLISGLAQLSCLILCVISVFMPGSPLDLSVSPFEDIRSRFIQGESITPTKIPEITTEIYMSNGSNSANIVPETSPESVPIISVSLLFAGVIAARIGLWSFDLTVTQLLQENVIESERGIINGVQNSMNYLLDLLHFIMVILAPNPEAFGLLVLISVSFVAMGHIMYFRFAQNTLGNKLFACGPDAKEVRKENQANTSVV

Compound in the first assay: COC(=O)N[C@@H](C)CNc1nccc(-c2cn(C(C)C)nc2-c2cc(Cl)cc(NS(C)(=O)=O)c2F)n1 [encorafenib]
The experiment in a line: log2 fold change, soluble protein after heating vs DMSO (PISA); higher = thermal stabilisation; K562 lysate, 10 uM; active = over 0.2 and 3.5 SD of the protein, either way, in both replicates (recomputed). In a few lines:
(§1)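 To prepare the extract, K562 pellets were dounce-homogenised in PBS pH 7.4 with 1 mM MgCl2, giving crude material at 1 mg/mL protein. This was treated with 10 μM compound for 30 min, then heated in aliquots for 3 min over 48°C-58°C before pooling and addition of NP-40 to 0.5% at 4°C. Centrifugation at 21,000xg for 90 min left soluble protein in the supernatant, which TMTpro 16plex LC-MS/MS quantified with equalised channel sums. Results are log-two fold changes in thermal stability compared with solvent controls, from duplicates.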
As to SKP2 (UniProt Q13309), the log2 fold change was -0.053.
Take SRC isoform 2 (UniProt P12931): the log2 fold change was -0.171.
Same read-out and setting: then SLC12A6 isoform 2 (UniProt Q9UHW9), with 0.031.
Turning to SNAP23 isoform 2 (UniProt O00161), the log2 fold change was -0.295.
As for SMARCA4 isoform 4 (UniProt P51532), the log2 fold change is -0.315.
For the target SZT2 (UniProt Q5T011), the log2 fold change was -0.011.
Regarding STAR (UniProt P49675), the log2 fold change is -0.052.
As to STK38L (UniProt Q9Y2H1), the log2 fold change is -0.036.
For SIN3B (UniProt O75182), the log2 fold change is 0.12.
Regarding TAF11 (UniProt Q15544), the log2 fold change is -0.155.
On to STK26 isoform 3 (UniProt Q9P289), for which the log2 fold change is 0.034.
On the same count and under the same terms, then SMIM1 (UniProt B2RUZ4), with 0.226; and SNRPD2 (UniProt K7EJB5), with -0.069; and SLU7 (UniProt O95391), with 0.071.
The same measure, in the same setting: then SLC25A36 (UniProt Q96CQ1), with 0.041; and TARDBP (UniProt K7EN94), with 0.224.
Turning to SMPD2 (UniProt O60906), the log2 fold change was 0.09.
As to SLC40A1 (UniProt Q9NP59), the log2 fold change is 0.013.
Consider SLC41A1 (UniProt Q8IVJ1), for which the log2 fold change was 0.071.
Still for that read-out and setting: then SLC35A3 isoform 2 (UniProt Q9Y2D2), with 0.067.

Compound in a further assay: COC(=O)[C@H](CCSC)NC(=O)C1=C(C=C(C=C1)NC[C@H](CS)N)C2=CC=CC=C2
The description is as above. The method in brief: as §1
As for SKP2 (UniProt Q13309), the log2 fold change is 0.085.
Take SRC isoform 2 (UniProt P12931): the log2 fold change is 0.399.
Take SLC12A6 isoform 2 (UniProt Q9UHW9): the log2 fold change is 0.075.
On the same count and under the same terms, then SNAP23 isoform 2 (UniProt O00161), with 0.071; and SMARCA4 isoform 4 (UniProt P51532), with 0.04; and SZT2 (UniProt Q5T011), with -0.105.
For STAR (UniProt P49675), the log2 fold change was 0.063.
As for STK38L (UniProt Q9Y2H1), the log2 fold change is 0.193.
With SIN3B (UniProt O75182), the log2 fold change was 0.272.
Take TAF11 (UniProt Q15544): the log2 fold change was 0.398 (active).
For the target STK26 isoform 3 (UniProt Q9P289), the log2 fold change was 0.001.
With SMIM1 (UniProt B2RUZ4), the log2 fold change was -0.07.
With SNRPD2 (UniProt K7EJB5), the log2 fold change was 0.047.
Consider SLU7 (UniProt O95391), for which the log2 fold change was 0.021.
Regarding SLC25A36 (UniProt Q96CQ1), the log2 fold change was 0.
Regarding TARDBP (UniProt K7EN94), the log2 fold change was 0.04.
As for SMPD2 (UniProt O60906), the log2 fold change is -0.22.
For SLC40A1 (UniProt Q9NP59), the log2 fold change is -0.072.
For SLC41A1 (UniProt Q8IVJ1), the log2 fold change was -0.031.
As to SLC35A3 isoform 2 (UniProt Q9Y2D2), the log2 fold change was -0.019.

Compound in the next assay: COc1cc(Nc2ncc3c(n2)-c2ccc(Cl)cc2C(c2c(F)cccc2OC)=NC3)ccc1C(=O)O [alisertib]
Described as above. In a few lines: as §1
Take SKP2 (UniProt Q13309): the log2 fold change is 0.01.
As to SNAP23 isoform 2 (UniProt O00161), the log2 fold change is -0.15.
As to TAOK2 isoform 2 (UniProt Q9UL54), the log2 fold change was -0.046.
As to SMARCA4 isoform 4 (UniProt P51532), the log2 fold change was -0.046.
Take SZT2 (UniProt Q5T011): the log2 fold change is -0.193.
The same measure, in the same setting: then STAR (UniProt P49675), with 0.133.
As to STK38L (UniProt Q9Y2H1), the log2 fold change was 0.06.
As to SNIP1 (UniProt Q8TAD8), the log2 fold change was -0.024.
STK17A (UniProt Q9UEE5): the log2 fold change is -0.291.
Same read-out and setting: then SNAPC2 (UniProt Q13487), with 0.014; and SIN3B (UniProt O75182), with -0.064.
Regarding STAU1 isoform 3 (UniProt O95793), the log2 fold change is -0.068.
In the case of TAF11 (UniProt Q15544), the log2 fold change is -0.053.
SMIM1 (UniProt B2RUZ4): the log2 fold change was -0.149.
On to SNRPD2 (UniProt K7EJB5), for which the log2 fold change was 0.103.
On the same count and under the same terms, then SLU7 (UniProt O95391), with 0.002.
Consider SLC25A36 (UniProt Q96CQ1), for which the log2 fold change is 0.04.
With SLC40A1 (UniProt Q9NP59), the log2 fold change is 0.018.
The same measure, in the same setting: then SLC41A1 (UniProt Q8IVJ1), with 0.024; and STK17B (UniProt O94768), with 0.066.
For SLCO4A1 (UniProt Q96BD0), the log2 fold change is -0.041.
As for SIX5 (UniProt Q8N196), the log2 fold change was 0.023.
Take SLC35A3 isoform 2 (UniProt Q9Y2D2): the log2 fold change was 0.069.

Compound in a further assay: COc1cc2nc(-c3cc(F)ccc3O)nc(N[C@@H]3CNC[C@H]3C(C)(C)O)c2cc1OC
Described as above. In a few lines:
as §1
Turning to SKP2 (UniProt Q13309), the log2 fold change is 0.173.
Take SRC isoform 2 (UniProt P12931): the log2 fold change was 0.
Consider SLC12A6 isoform 2 (UniProt Q9UHW9), for which the log2 fold change is -0.106.
Consider SNAP23 isoform 2 (UniProt O00161), for which the log2 fold change is -0.152.
Same read-out and setting: then SPAG1 (UniProt Q07617), with -0.03; and SMARCA4 isoform 4 (UniProt P51532), with -0.038.
SZT2 (UniProt Q5T011): the log2 fold change was -0.031.
SHB (UniProt Q15464): the log2 fold change was 0.034.
Same read-out and setting: then TAF11 (UniProt Q15544), with 0.048.
Still for that read-out and setting: then SMIM1 (UniProt B2RUZ4), with 0.022.
Consider SNRPD2 (UniProt K7EJB5), for which the log2 fold change is 0.025.
SLC25A36 (UniProt Q96CQ1): the log2 fold change is 0.049.
The same measure, in the same setting: then SMPD2 (UniProt O60906), with -0.074; and SLC40A1 (UniProt Q9NP59), with 0.039; and SLC41A1 (UniProt Q8IVJ1), with 0.014.
For SIX5 (UniProt Q8N196), the log2 fold change was 0.008.
Still for that read-out and setting: then SLC35A3 isoform 2 (UniProt Q9Y2D2), with -0.019.
